FLuc counter: qHTS profiling assay for firefly luciferase inhibitor/activator using purifed enzyme and Km concentrations of substrates (counterscreen for miR-21 project); Luciferin 4-monooxygenase (Photinus pyralis), P08659; purified FLuc, Km substrates, luminescence inhibition; Potency, µM (series often up to 57.5 µM), inactives show top-dose activity change, negative = inhibition, most hits filed as inhibitors; 360,000 compounds, 6.9% hits; AID 588342, 2011;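 also: plate controls were vehicle for no effect and reference inhibitor for full effect; nearly all actives have a fitted effect of over 55% in size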
Target sequence (P08659 whole entry, looked up): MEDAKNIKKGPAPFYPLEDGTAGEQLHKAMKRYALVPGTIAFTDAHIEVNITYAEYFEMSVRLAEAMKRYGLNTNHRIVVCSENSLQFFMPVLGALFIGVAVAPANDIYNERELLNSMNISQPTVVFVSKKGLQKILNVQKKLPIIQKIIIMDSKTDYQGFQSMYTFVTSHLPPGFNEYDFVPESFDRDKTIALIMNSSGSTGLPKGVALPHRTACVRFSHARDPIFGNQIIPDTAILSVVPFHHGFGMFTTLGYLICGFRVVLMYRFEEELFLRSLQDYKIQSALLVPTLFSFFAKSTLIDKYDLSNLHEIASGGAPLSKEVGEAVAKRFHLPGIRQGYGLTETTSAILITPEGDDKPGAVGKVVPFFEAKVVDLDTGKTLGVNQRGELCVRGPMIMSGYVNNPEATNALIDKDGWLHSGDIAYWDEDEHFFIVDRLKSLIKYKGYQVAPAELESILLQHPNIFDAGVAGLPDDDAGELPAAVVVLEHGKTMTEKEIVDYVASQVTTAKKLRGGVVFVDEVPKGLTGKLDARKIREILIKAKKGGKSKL
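Purified P. pyralis luciferase, 10 nM final, with Km-level 10 uM D-luciferin and 10 uM ATP in 50 mM Tris acetate pH 7.5, 10 mM Mg acetate, 0.01% Tween-20, 0.05% BSA; 6-point qHTS titration about 60 µM downward; luminescence read.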
SMN2 splice enh: qHTS Assay for Enhancers of SMN2 Splice Variant Expression; HEK293 SMN2-luciferase splicing reporter, luminescence, 30-36 h; AID 1458, 2008; Potency, µM (titrated, usually from 46.1 µM), for inactives: at the top dose activity change, positive = activation, usual class: activators; 210,000 compounds, 2.8% hits; also: % of control where 0% means no effect; nearly all actives have a fitted effect of over 55% in size
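qHTS luciferase splicing reporter: luminescence rises when SMN2 exon 7 is included in transfected HEK293 cells. Compound exposure lasted 30-36 h at 37C, with 4.5 mM final sodium butyrate as control, followed by a ONE-Glo read.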
NPC1 promoter act: qHTS Assay for NPC1 Promoter Activators; Huh7 NPC1 promoter luciferase reporter, 24 h; Potency, µM (highest dose often 9.22 µM), for the others: top-dose activation, hits mostly activators; 320,000 compounds, 2.4% hits; also: % of control where 0% means no effect; nearly all actives have a fitted effect of over 60% in size
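Luminescence from an NPC1 promoter-driven luciferase reporter in stably transfected Huh7 cells was measured after 24 h compound treatment at 37 °C, followed by 10 min ambient incubation with luciferase detection reagent.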
ELG1 DNA repair: qHTS screen for small molecules that inhibit ELG1-dependent DNA repair in human embryonic kidney (HEK293T) cells expressing luciferase-tagged ELG1 | HEK293T ELG1-luciferase reporter, luminescence, 16 h; DNA damage induced by 5-fluorouridine | Potency, µM (highest dose often 46.1 µM), for the others: at the top dose activity change, negative = inhibition, actives largely listed as inhibitors | 330,000 compounds, 2.3% hits | AID 504467, 2011; also: % is scaled to controls: 0 for no effect and ±100 for the full control effect; nearly all actives have a fitted effect of over 55% in size
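Overnight (16 hr) co-exposure of 2,000 cells/well to 5-fluorouridine and compound at 37 °C preceded detection. Luciferase was quantified via ONE-Glo luminescence; loss of signal denotes inhibition.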
ELG1 genotoxic: qHTS screen for small molecules that induce genotoxicity in human embryonic kidney (HEK293T) cells expressing luciferase-tagged ELG1. HEK293T ELG1-luciferase reporter, luminescence, 16 h. Potency, µM (highest dose often 46 µM), for the others: top-dose activity change, positive = activation, hits mostly activators. 330,000 compounds, 1.3% hits. AID 504466, 2011; also: % of control where 0% means no effect; nearly all actives have a fitted effect of over 60% in size
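DMSO vehicle served as control against compound-treated ELG1-luciferase HEK293T cells; exposure lasted 16 hr at 37 °C and 5% CO2, followed by ONE-Glo luminescence detection after 30 min.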
Rab9 prom act: qHTS Assay for Rab9 Promoter Activators. AID 485297, 2010. Huh7 Rab9 promoter-luciferase reporter, luminescence, 24 h. Potency, µM (top dose mostly 9.22 µM), inactives show at the highest dose activation, negative = inhibition, usual class: activators. 320,000 compounds, 2.8% hits; also: % of control where 0% means no effect; nearly all actives have a fitted effect of over 60% in size
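Luminescence read-out: Huh7 cells stably expressing Rab9-luciferase, treated 24 h with compound at 37 °C, then lysed with luciferase reagent for 10 min at ambient before reading.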
* hit, by the source's call; ? = inconclusive; · = not tested or not shown; [ ] = another dose, or the depositor's remark. Only some compounds are listed: those with a hit (about 9.3% of all), similar ones and a draw of the others. Calls follow the shape of the dose curve; as a rule, active = well fitted curve in the direction sought with a large enough effect; inconclusive = small, poorly fitted or top-dose-only effect, or another doubt; inactive = no such curve, though single readings can be large; an effect the other way counts as inactive or inconclusive. Potency is read from the fitted curve at half-maximal effect.

SMILES	FLuc counter	SMN2 splice enh	NPC1 promoter act	ELG1 DNA repair	ELG1 genotoxic	Rab9 prom act
COC(=O)Nc1ccc(Oc2ccccc2)cc1	?	?	2%	?	?	0%
Cc1nn(-c2ccc(N3CCCCC3)nn2)c(C)c1CCC(=O)Nc1ccc(F)cc1F	15µM*	·	·	·	·	·
N/C(=N\OC(=O)c1ccoc1)c1ccc(Br)cc1	6.7µM*	·	2.5µM*	?	3.7µM*	3.2µM*
CN(Cc1cc(Cl)cc(Cl)c1O)Cc1c(O)ccc2ccccc12	·	-3%[9.22 µM]	·	·	·	·
Cc1ccc(C)c(OCCC(=O)OC(C)C(=O)Nc2c(C)n(C)n(-c3ccccc3)c2=O)c1 (stereo unspecified)	4%	·	0%	-10%	-1%	-6%
O=C(Cc1ccccc1)c1ccccc1C(=O)N1CCCCC1	-6%	·	-3%	0%	0%	2%
CC(C)(C)n1cnc2cc(NC(=O)c3ccc(Cl)cc3)ccc21	4.8µM*	·	0.56µM*	?	2.9µM*	0.5µM*
Cc1ccc(CSc2nnc(NC(=O)C3=COCCO3)s2)cc1	27µM*	·	10%	?	9%	3%
COc1ccc2oc(=O)c(-c3nc(C)cs3)cc2c1	?	14µM*	?	?	?	2.8µM*
CCc1ccccc1NC(=O)c1ccc(CN2C(=O)CCn3nc(C)cc32)cc1	-2%	·	·	·	·	·
Cc1noc(C)c1COc1ccc(C(=O)N2CCC(C(N)=O)CC2)cc1	·	·	·	9%	-3%	·
COc1ccc(CCCc2nnc(SCC(=O)Nc3cccc(F)c3C)o2)cc1	?	1%	·	·	·	·
O=C(CSc1nnc(-c2ccc(Br)cc2)o1)N1CCN(C(=O)c2ccco2)CC1	-2%	-48%	1%	23µM*	-17%	6%
O=C(COC(=O)CCSc1ccccc1)Nc1ccccc1	·	·	·	0%	13%	·
CN1CCN(C(=O)c2ccc(COc3ccc(C(C)(C)C)cc3)o2)CC1	8.5µM*	?	?	?	6%	?
c1ccc(-c2nccc(-c3ccc4c(c3)OCO4)n2)cc1	19µM*	?	?	?	?	?
CC(=O)Nc1nnc(SCC(=O)N2C(C)CCCC2C)s1 (stereo unspecified)	0%	·	-2%	10%	5%	-3%
Cc1c(Cl)cccc1Nc1ncccc1C(=O)O	?	·	5%	17%	4%	-1%
Cn1c(SCC(N)=O)nc2c([nH]c3ccccc32)c1=O	0%	·	·	·	·	·
O=C1NC2(CCCCC2)C(=O)N1CC(=O)N(Cc1ccccc1)c1ccccc1	2%	·	-6%	2%	-6%	-3%
Cc1c(C(=O)N2CCN(c3ccccc3)CC2)sc2ncnc(N3CCN(c4ccccn4)CC3)c12	-1%	·	-3%	0%	-28%	2%
CC1(C)CC(NC(=O)c2cccc([N+](=O)[O-])c2)CC(C)(C)N1	-1%	·	-3%	-3%	0%	3%
Nc1ccc2ncccc2c1N	?	-8%	3%	10µM*	-1%	1%
CCOC(=O)C1C(=O)C=C(c2ccc(C)cc2)CC1c1cccc([N+](=O)[O-])c1 (stereo unspecified)	11µM*	·	-4%	?	-6%	0%
O=C1CC(N2CCN(c3ncccn3)CC2)C(=O)N1CCc1ccccc1 (stereo unspecified)	?	-7%	-1%	16%	-1%	1%
